# In PubChem BioAssay AID1851 (National Center for Advancing Translational Sciences (NCATS), 2009):
# “And” between values parts separate entries of the source, which are not always exact repeats. Identical values can stand only once. In all, about 16,000 compounds went through this assay and about 2,600 (16%) were called active. Inconclusive results (about 20%) are left out. Calls come from the whole dose curve; as a rule, active = well fitted curve in the direction sought with a large enough effect; inconclusive = small, poorly fitted or top-dose-only effect, or effect the other way; inactive = no such curve, though single readings can be large or run the other way. Not all results are given here. A structure can be active in one record and inactive in another. Peptide text beside a SMILES is read from it.
# Molecular target: Cytochrome P450 2D6 (Homo sapiens) (UniProt P10635)
# Test: Cytochrome panel assay with activity outcomes
# Conditions: recombinant CYP, pro-luciferin dealkylation, luminescence, p450-cyp2d6; series mostly up to 57.1 µM
# % is set by controls: 0 for no effect and ±100 for the full control effect.
# Cytochrome P450 2D6 (Homo sapiens), sequence (P10635 whole entry, looked up): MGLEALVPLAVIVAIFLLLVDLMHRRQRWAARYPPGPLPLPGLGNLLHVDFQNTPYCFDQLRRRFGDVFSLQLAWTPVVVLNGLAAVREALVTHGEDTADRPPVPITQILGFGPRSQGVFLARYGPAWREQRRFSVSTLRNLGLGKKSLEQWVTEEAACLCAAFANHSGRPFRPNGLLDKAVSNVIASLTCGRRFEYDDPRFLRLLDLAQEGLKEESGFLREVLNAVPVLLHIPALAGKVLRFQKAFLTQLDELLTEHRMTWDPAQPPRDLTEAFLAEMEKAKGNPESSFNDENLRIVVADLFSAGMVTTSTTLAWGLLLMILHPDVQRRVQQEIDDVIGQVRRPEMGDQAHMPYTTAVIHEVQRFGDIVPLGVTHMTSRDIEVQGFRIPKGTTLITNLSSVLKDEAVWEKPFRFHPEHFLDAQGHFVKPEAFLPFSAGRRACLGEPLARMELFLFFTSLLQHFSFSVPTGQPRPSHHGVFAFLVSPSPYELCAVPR
SMILES,AC50,"activity, negative = inhibition"
CCN(CC)c1ccc2c(Cl)cc(=O)oc2c1,12.6 µM (active),–
CC(=O)OCC(=O)[C@@]1(O)CC[C@@H]2[C@H]3CCC4=CC(=O)C=C[C@]4(C)[C@]3(F)[C@@H](O)C[C@@]21C,–,-1.72% [at 25.6 µM] (inactive)
CC(=O)N[C@@H](CC(=O)O)C(=O)N[C@@H](CCC(=O)O)C(=O)O (Ac-Asp-Glu-OH),inactive,–
C[C@@H](C(=O)NCc1ccc(S(C)(=O)=O)cc1)[C@H]1C[C@]1(C)[C@H](NC(=O)OCc1ccccc1)c1ccccc1,0.398 µM (active),–
O=C1[C@H]2[C@H]3[C@H](O)[C@H](O)C/C(=N/OCc4ccccc4)[C@@H]3CC[C@@H]2C(=O)N1C[C@@H]1CCCO1,–,10% [at 11.4 µM] (inactive)
Cc1ccc(NC(=O)c2ccccc2C(=O)O)cc1C,–,-8.28% [at 11.4 µM] (inactive)
COc1ccc(CNC(=O)C2CSC(=O)C2)cc1 (configuration not stated),inactive,–
COc1ccc2cc(CCC(C)=O)ccc2c1,–,-4.42% [at 25.6 µM] (inactive)
COC(=O)c1ccccc1NC(=O)CSc1nnc(C(CO)NC(=O)c2ccccc2Cl)n1C (configuration not stated),inactive,–
Cc1ccc(Nc2nc(-c3c(C)nc4ncccn34)cs2)cc1,12.6 µM (active),–
O=C(Nc1cccc(F)c1)/C(=C\c1ccco1)NC(=O)c1cccs1,inactive,–
O=c1c2ccccc2nc2n1CCc1c-2[nH]c2ccccc12,inactive,–
COc1ccc2[nH]cc(CCNc3ncnc4ccc(-c5ccccc5C#N)cc34)c2c1,7.94 µM (active),–
COCCCNC(=O)/C=C/c1cccc(Cl)c1,inactive,–
CCOC(=O)CCc1c(C)nc2ncnn2c1C,inactive,–
COc1cccc(C(CC(=O)Nc2cccc3ccccc23)NC(=O)c2ccccc2)c1 (configuration not stated),inactive,–
CCOC(=O)c1cncc(C(=O)O)c1,inactive,–
CCOC(=O)Cn1c(-c2ccccc2)nc2ccccc2c1=O,inactive,–
O=C(CSc1nnc(-c2ccccc2)n1-c1ccccc1)c1cccs1,2.51 µM (active),–
O=C(N/N=C/c1c[nH]c2ccc(Br)cc12)c1ccn(Cc2ccc(Cl)cc2)n1,12.6 µM (active),–
Cc1ccc(C(=O)NNC(=O)CSc2nnc3c(n2)[nH]c2ccc(F)cc23)cc1,inactive,–
Cc1noc(C)c1C(=O)N1CCC2(CCCN(C(c3ccccc3)c3ccccc3)C2)CC1,2 µM (active),–
CCOCC(=O)Nc1cc(-c2cn3cccnc3n2)ccc1C,inactive,–
O=c1ncn(-c2ccccc2F)c2ncccc12,inactive,–
Cc1ccc(C2/C(=C(/O)c3ccccc3)C(=O)C(=O)N2CCN2CCOCC2)o1 (configuration not stated),inactive,–

SMILES,AC50,"activity, negative = inhibition"
CC1CCCN(CCCNC(=O)C2CC(=O)N(c3ccc(F)c(Cl)c3)C2)C1 (configuration not stated),15.8 µM (active),–
Cc1cc(C)cc(Oc2nn[nH]n2)c1,inactive,–
CN1CC[C@H](CN2c3ccccc3Sc3ccccc32)C1,0.126 µM (active),–
COCc1cc(=O)[nH]c2cc(NC(=O)C(F)(F)F)c(C)cc12,inactive,–
COc1ccc(CNc2ncncc2-c2ccccc2C)c(OC)c1,12.6 µM (active),–
CCOC(=O)c1c(C)nc2c(c1-c1ccccc1)C(=O)CC(C)(C)C2,inactive,–
Cc1cc(C)c(S(C)(=O)=O)c(Oc2ccc(F)cc2)n1,inactive,–
Cc1ccc(C(=O)COC(=O)CNC(=O)Cc2ccccc2)cc1[N+](=O)[O-],inactive,–
c1cnc(N2CCN(Cc3ccc4c(c3)OCO4)CC2)nc1,1 µM (active) and 200 nM (active) and inactive,–
c1cncc(-c2cc(-c3cc(-c4cccnc4)n[nH]3)[nH]n2)c1,–,-12.7% [at 11.4 µM] (inactive)
CS(=O)(=O)N1CCC[C@@]2(CCN(C(=O)Nc3cccc(F)c3)C2)C1,inactive,–
Cc1ccc(S(=O)(=O)NCCSc2nnnn2C)cc1,inactive,–
COc1cccc(-c2ccc3ncnc(Nc4ccccc4)c3c2)c1,inactive,–
Cc1ccccc1C(=O)Nc1cccc(NC(=S)NC(=O)c2cccs2)c1,inactive,–
CC(C)c1ccc2c(c1)CC[C@H]1[C@@](C)(CN)CCC[C@@]21C,1.26 µM (active),–
CN(C)C(=O)c1ccc(-c2nc(NC3CCNCC3)c3ccccc3n2)cc1,inactive,–
O=C(Nc1nnc(C2CC2)s1)c1ccc(S(=O)(=O)c2ccccc2)cc1,inactive,–
O=C(OCc1ccc(Cl)cc1)c1ccccc1C(=O)c1ccccc1,inactive,–
C[C@@H](c1ccccc1)N1C(=O)[C@H]2[C@H]3[C@H](O)[C@H](O)C/C(=N/OCc4ccccc4)[C@H]3CC[C@@H]2C1=O,–,6.68% [at 11.4 µM] (inactive)
Cc1noc(C)c1CS(=O)(=O)c1ccc(Br)cc1,inactive,–
NC(=O)C[C@H](N)C(N)=O,–,-0.87% [at 11.4 µM] (inactive)
O=C1N=C(N2CCOCC2)S/C1=C\C=C/c1ccccc1,inactive,–
CCCOc1cccc(-c2cc(-c3n[nH]c(=S)n3CC)c3ccccc3n2)c1,6.31 µM (active),–
COc1cccc(C(=O)N(C)c2nnc(-c3ccncc3)s2)c1,2 µM (active),–
c1ccc(C2=NN[C@@H]3c4ccccc4-c4ccccc4N3C2)cc1,–,-17.6% [at 11.4 µM] (inactive)

SMILES,AC50,"activity, negative = inhibition"
CN1CCN(c2ncc3nc(-c4ccc(Cl)cc4)c(=O)n(CCC#N)c3n2)CC1,inactive,–
CS(=O)(=O)N1CCC2(CCCN(C(=O)Nc3cccc(C#N)c3)C2)CC1,inactive,–
O=C(Cn1ccc2ccccc2c1=O)N1CCN(c2cccc(Cl)c2)CC1,inactive,–
CN(C)CCNS(=O)(=O)N(C)C,–,5.07% [at 11.4 µM] (inactive)
CCNC(=S)NNC(=O)Cc1ccccc1,inactive,–
O=c1c(C=Nc2ccc(Oc3ccccc3)cc2)c[nH]n1-c1cccc(Cl)n1,inactive,–
O=C(NCCN1CCN(C(=O)C(c2ccccc2)c2ccccc2)CC1)C(=O)Nc1ccccc1,inactive,–
OCCN(CCO)c1ncnc2nc[nH]c12,–,-3.25% [at 11.4 µM] (inactive)
CC[N+](CC)(CC)CC,inactive,–
Cc1ccc(NC(=O)Nc2nc(-c3ccc(C)s3)cs2)cc1,inactive,–
COCCNc1ccnc(-c2c(C)noc2C)n1,inactive,–
COC(=O)[C@@H]1C[C@H]1[C@@H](NC(=O)c1cc(C)nn1C)c1ccccc1,12.6 µM (active),–
Cc1ccc(-c2csc(N3CCC(NS(=O)(=O)c4ccc5c(c4)OCCO5)CC3)n2)cc1,inactive,–
c1ccc(-n2cnc3cc(NCc4cccs4)ccc32)cc1,1.12 µM (active),–
NNC(=O)[C@@H](O)[C@H](O)[C@H](O)CO,–,17.4% [at 11.4 µM] (inactive)
COc1ccc(CNc2ncnc3ccc(-c4ccccc4C#N)cc23)c(OC)c1,inactive,–
COCCNC(=O)c1onc(CSc2ccccc2F)c1C(=O)O,inactive,–
COc1ccc(C(=O)NNC(=O)Cc2ccc(-c3ccccc3)cc2)cc1OC,inactive,–
CC1(C)CC(=O)c2c(Cc3ccccc3)n[nH]c2C1,inactive,–
NC([N-]/N=C/c1ccccn1)=[S]=[Fe].O=S(=O)(O)O,–,8.09% [at 11.4 µM] (inactive)
O=S(=O)(c1cccc(C(F)(F)F)c1)N1CCC(c2cc(-c3cccc4ccccc34)n[nH]2)CC1,inactive,–
CC(C)(C)c1ccc(OCC(=O)NNC(=O)Cc2cccs2)cc1,inactive,–
CC(C)N(C(=O)CSc1nc2ccccc2n1-c1ccccc1)C(C)C,inactive,–
C[C@H]1CCCC=CC2C[C@H](OC(=O)CN(C)C)C[C@@H]2[C@@H](O)/C=C\C(=O)O1 (some centres not stated),–,9.34% [at 11.4 µM] (inactive)
N#CCCn1c(=O)c(CCc2ccccc2)nc2cnc(Nc3ccccc3)nc21,inactive,–

SMILES,AC50,"activity, negative = inhibition"
COc1ccc(NC(=O)N2CCC3(CC2)CCN(C(=O)c2cnccn2)CC3)cc1,inactive,–
CC(C)OC(=O)c1cc2ccccc2oc1=O,inactive,–
COc1cc2cc3c4cc(OC)c(OC)cc4cc[n+]3c(C)c2cc1OC,inactive,–
C#CCCCC(=O)Nc1ccccc1,12.6 µM (active),–
COc1ccccc1NC(=O)Cn1nnc(-c2ccccc2NC(=O)c2cc3ccccc3oc2=O)n1,inactive,–
O=C(NCCCN1CCOCC1)c1cc2c(s1)CSC2,1.26 µM (active),–
CCN1C(=O)[C@H]2[C@H]3[C@H](O)[C@H](O)C/C(=N/NC(=O)OCc4ccccc4)[C@@H]3CC[C@@H]2C1=O,–,10.8% [at 11.4 µM] (inactive)
COC(=O)[C@@H]1C[C@H]1[C@@H](NC(=O)c1cccnc1)c1ccccc1,inactive,–
COc1cc(Cl)c(C)cc1NC(=O)CNC(=O)Cn1cnc2ccccc2c1=O,inactive,–
CN(C)N1C(N)=C(C#N)C(c2cccnc2)C2=C1CC(C)(C)CC2=O (configuration not stated),inactive,–
Cc1cccc(CNc2ncncc2-c2ccc3c(c2)OCO3)c1,6.31 µM (active),–
CCOC(=O)N/N=C/c1ccc(F)cc1,inactive,–
C[C@](O)(c1ccccc1)c1nccc2ccccc12,–,-11.5% [at 11.4 µM] (inactive)
OCCN=c1cc(-c2ccccc2)oc2ccc(Cl)cc12,6.31 µM (active),–
c1ccc2cc(Sc3ncnc4c3oc3ccccc34)ccc2c1,inactive,–
CC(=O)COc1ccc2c(C)c(C)c(=O)oc2c1,inactive,–
C[C@@H]1CN2[C@H](c3ccc(Br)cc3)[C@H](C)CC[C@H]2C(=O)O1,–,-10.6% [at 11.4 µM] (inactive)
O=C1Nc2ccccc2C1=Nc1cccc2ncccc12,–,-4.91% [at 11.4 µM] (inactive)
COc1ccc(N2CC(C(=O)OCC(=O)c3cccc(OC)c3)CC2=O)cc1 (configuration not stated),inactive,–
C[C@H](C[C@H](N)C(=O)O)C(=O)O,inactive,–
CC(C)(C)C(=O)N1CCC(O)(CS(=O)(=O)Cc2ccc(Cl)cc2)CC1,inactive,–
O=C(O)/C(=C\c1ccc(O)cc1)c1cccc2ccccc12,–,-6.42% [at 11.4 µM] (inactive)
